Screening data (PubChem)
Compounds with a hit are over-represented: about 3.4% of the library has one in this group of screens.
KLK7 zymogen act: proKLK7 zymogen activators, primary screen, biochemical, fluorescence intensity; AID 652039, 2013; activation, % at 7 µM; hit rate 0.9% among 370,000; purified proKLK7, EDANS-DABCYL substrate fluorescence; 100% is mature enzyme control, 0% vehicle;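 active = activation above the mean of all tested compounds plus 3 SD, computed per campaign excluding outliers beyond control limits, cut at about 13% in these data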
PLCg1 inh: PLC-gamma1 enzyme inhibitors, primary screen, biochemical, fluorescence, purified enzyme | inhibition, % at 12.2 µM | hit rate 0.84% among 370,000 | fluorogenic substrate; in the data active = inhibition above about 9.5%
PLC-beta3 inh: human PLC-beta3 inhibitors, primary screen, biochemical, fluorescence | inhibition, % at 12.2 µM | Purified PLC-beta3, fluorogenic substrate | AID 720704, 2013 | hit rate 0.18% among 370,000; in the data active = inhibition above about 11%
HGIII-sPLA2 inh: human group III sPLA2 inhibitors, primary screen, biochemical, QFRET, BODIPY PC-A2 liposome substrate; Group 3 secretory phospholipase A2 (Homo sapiens), Q9NZ20; QFRET BODIPY PC-A2 liposome hydrolysis, fluorescence; inhibition, % at 12.2 µM; hit rate 0.56% among 370,000;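 active = inhibition above mean plus 3 SD of compounds lying within the high and low control bounds, cut at about 19% in these data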
ADAM10 inh: human ADAM10 inhibitors, primary screen, biochemical, QFRET, HTS | Disintegrin and metalloproteinase domain-containing protein 10 (Homo sapiens), O14672 | recombinant ADAM10, EDANS/DABCYL FRET peptide cleavage, 3 h | inhibition, % at 7 µM | hit rate 0.62% among 370,000;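 active = inhibition above a per-campaign cutoff equal to the mean of compounds falling between control-based bounds plus 3 SD, cut at about 20% in these data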
Target sequence (O14672 214-748 limits assumed): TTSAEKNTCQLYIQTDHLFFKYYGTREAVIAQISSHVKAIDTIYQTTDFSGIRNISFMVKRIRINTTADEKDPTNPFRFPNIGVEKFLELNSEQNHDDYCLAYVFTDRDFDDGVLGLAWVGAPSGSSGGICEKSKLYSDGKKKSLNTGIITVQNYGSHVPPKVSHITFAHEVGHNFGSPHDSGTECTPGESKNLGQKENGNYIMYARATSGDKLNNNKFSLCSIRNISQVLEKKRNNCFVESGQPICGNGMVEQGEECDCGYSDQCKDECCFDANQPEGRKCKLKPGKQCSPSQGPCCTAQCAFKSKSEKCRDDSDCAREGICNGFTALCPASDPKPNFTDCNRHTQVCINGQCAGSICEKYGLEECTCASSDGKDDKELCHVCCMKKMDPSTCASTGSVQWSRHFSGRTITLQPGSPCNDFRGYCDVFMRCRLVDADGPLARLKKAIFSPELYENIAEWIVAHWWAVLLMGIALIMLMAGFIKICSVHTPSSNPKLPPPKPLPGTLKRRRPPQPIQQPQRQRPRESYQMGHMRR
ADAM17 inh: ADAM17 inhibitors, primary screen, biochemical, QFRET. Disintegrin and metalloproteinase domain-containing protein 17 (Homo sapiens), P78536. recombinant ADAM17, EDANS/DABCYL FRET peptide cleavage. inhibition, % at 6.95 µM. hit rate 0.83% among 370,000. AID 720648, 2013;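 active = inhibition above the mean of compounds lying between control limits plus 3 SD, set per campaign, cut at about 8.5% in these data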
proKLK7 act conf: proKLK7 zymogen activators, confirmation, biochemical, fluorescence intensity, triplicate; purified proKLK7, EDANS-DABCYL substrate fluorescence; scaled: vehicle 0, mature enzyme 100; activation, % at 7 µM; shares compounds with KLK7 zymogen act; hit rate 68% among 3,200; AID 686949, 2013;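 active = activation, as change over the incubation, above the mean of all tested compounds plus 3 SD, cut at about 13% in these data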
EDANS interfere: EDANS-DABCYL substrate optical interference, artefact control for kallikrein-7 zymogen activator project, biochemical, fluorescence intensity, high throughput. hit rate 80% among 3,200. shares compounds with KLK7 zymogen act. activation, % at 7 µM. no enzyme, 4 h; solvent 0%, active enzyme control 100%. AID 686952, 2013;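 active = activation above the all-compound mean plus 3 SD, ignoring values outside control-based bounds, cut at about 4.8% in these data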;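 also: value is the 4 h activation minus the activation read at time zero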
EDANS interf: EDANS fluorescence interference in dose response, no enzyme; shares compounds with KLK7 zymogen act; hit rate 20% among 250; EC50, µM; AID 720493; EDANS-DABCYL peptide fluorescence interference;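 active = compounds that raise the fluorescence signal in this interference counterscreen, with EC50 at or below 10 µM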;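 also: intact quenched peptide substrate alone read at 355 nm excitation and 520 nm emission; signal is fluorescence gain from T0 to T4 after four hours at room temperature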
Each line names hits and unclear results; the compound was inactive in the other large screens (follow-up assays come after a bar, where shown).

CCOc1c2ccc(C(=O)NCc3ccco3)cc2nn1CC	KLK7 zymogen act 22 | proKLK7 act conf 19 | EDANS interfere 20
Cc1ccccc1Cn1cc(COC(=O)NCCc2ccccc2)nn1	none
O=C(NCC1COc2ccccc2O1)c1ccc(F)c(S(=O)(=O)N2CCOCC2)c1 (stereo not drawn)	none
COc1ccc(C2C3=C(CCCC3=O)N(CC(=O)O)C3=C2C(=O)CCC3)cc1Br	KLK7 zymogen act 30 | proKLK7 act conf 28 | EDANS interfere 43
CC(C)(C)c1ccc(-c2cn(C[C@H](Cc3ccccc3)n3c(=O)c4ccccc4n3Cc3ccccc3)nn2)cc1	none
O=c1ccc2c(-c3ccccc3)c3ccc(O)cc3oc-2c1	KLK7 zymogen act 25 | proKLK7 act conf 49 | EDANS interfere 51
CC(C)n1c(=N)c(C(=O)NCCc2ccccc2)cc2c(=O)n3ccccc3nc21	KLK7 zymogen act 134 | proKLK7 act conf inactive | EDANS interfere inactive
Cc1ccc(Cn2c(=O)n(Cc3ccc(C(=O)NCC4COC4)cc3)c(=O)c3ccccc32)cc1	none
COC(=O)c1c(C)nc2nonc2c1N	KLK7 zymogen act 14 | proKLK7 act conf 47 | EDANS interfere 49
Cc1cc(C)n(-c2ccc(NC(=O)C3CCN(Cc4ccc(C)o4)CC3)cc2)n1	none
Cc1cccc(NC(=O)NNC(=O)c2ccccn2)c1	none
O=[N+]([O-])c1ccc(O)c(C(C#Cc2ccccc2)N2CCOCC2)c1 (stereo not drawn)	none
CCc1ccc(CC2(O)CC(C)N(C)CC2C)cc1 (stereo not drawn)	none
COC(=O)[C@H]1C[C@@H](c2ccccc2)[C@H](C)C1(C)C	none
COc1cccc2[nH]c3c(Cl)ncnc3c12	KLK7 zymogen act 17 | proKLK7 act conf 32 | EDANS interfere 31
CCC(=O)Oc1ccc2c(c1)O/C(=C\c1ccco1)C2=O	KLK7 zymogen act 50.9 | proKLK7 act conf 478.2 | EDANS interfere 467.0
O=C(Nc1ccccc1)N1c2ccccc2SC1c1ccco1 (stereo not drawn)	none
Cc1cccc(NC(=O)CN(C)S(=O)(=O)c2ccc(Cl)cc2)n1	none
CNc1cc(-c2cccc(OC)c2F)nc2ccnn12	KLK7 zymogen act 38 | proKLK7 act conf 28 | EDANS interfere 27
COc1cccc(C(=O)N[C@H](C(=O)N2CCC[C@H]2C(=O)NC2CCCC2)C2CCCCC2)c1	none
Fc1ccc(C2C3=C(Nc4ncnn42)c2ccccc2OC3c2ccncc2)cc1 (stereo not drawn)	KLK7 zymogen act 13.2 | proKLK7 act conf 22.9 | EDANS interfere 25.6
CCN(CC)Cc1c(O)c(Cl)cc2c3c(c(=O)oc12)CCCC3	KLK7 zymogen act 49 | proKLK7 act conf 66 | EDANS interfere 75
Nc1ccc2nc(-c3cccs3)[nH]c2c1	KLK7 zymogen act 73 | proKLK7 act conf 67 | EDANS interfere 69
CCc1ccc(NC(=S)N2CCN(S(=O)(=O)c3ccccc3)CC2)cc1	none
COc1ccc(C(=O)N/N=C(\C)CC(=O)NC2CCCCC2)c(OC)c1	none
CN(C)c1ccc(CNC(=O)C2(C)Cc3c(-c4ccc5c(c4)OCO5)ccnc3O2)cc1 (stereo not drawn)	none
Cc1ccc(NC(=O)c2c(C(F)(F)F)nn(C)c2SCc2ccc(Cl)cc2)cc1C	none
O=C(O)CC/C(=C\c1ccc(N2CCCC2)c([N+](=O)[O-])c1)c1nc2ccccc2s1	none
CC(C)CCNC(=O)C(c1ccncc1)N(CC1CCCO1)C(=O)Cn1nnc(-c2ccc(F)cc2)n1 (stereo not drawn)	none
COc1ccc(CN2CCC(CNC(=O)NC3CCCC3)CC2)cc1	none
CCCCNC(=O)C[C@H]1C[C@@]2(C(=O)OC)C(=C[C@H](C(C)C)O[C@@H]2C2CC2)N(CCC2=CCCCC2)C1=O	none
CCC(C)(C)n1nnnc1C(c1cc2cc(OC)c(OC)cc2[nH]c1=O)N1CCc2ccccc21 (stereo not drawn)	none
S=c1[nH]nc(-c2cccc(Cl)c2)n1Cc1ccccc1	none
CC(=O)Oc1ccc(N(C(C)=O)S(=O)(=O)c2ccccc2)c2ccccc12	none
COc1ccc(C(=O)COc2ccc3ccc(=O)oc3c2)c(OC)c1	none
O=C(c1ccccc1[N+](=O)[O-])N1N=C(c2ccccc2)CC1(O)C(F)(F)F (stereo not drawn)	none
O=C(NCc1ccco1)c1cccc(-c2cncc3nccn23)c1	KLK7 zymogen act 16 | proKLK7 act conf 20 | EDANS interfere 19
c1cncc(C2Nc3ccccc3-c3nc4ccccc4n32)c1 (stereo not drawn)	KLK7 zymogen act 55.7 | proKLK7 act conf inactive | EDANS interfere 5.7
COc1ccccc1Oc1coc2c(CN3CCN(C)CC3)c(O)ccc2c1=O	KLK7 zymogen act 73.7 | proKLK7 act conf 73.8 | EDANS interfere 77.6
COc1cc(/C=C/c2ccc3cccc([N+](=O)[O-])c3n2)ccc1OCC(=O)O	none
COc1cc2c(cc1OC)CN(Cc1cc(=O)n3c(-c4ccccc4)csc3n1)CC2	KLK7 zymogen act 32.8 | proKLK7 act conf inactive | EDANS interfere inactive
CC(=O)Oc1ccc(-c2cc3ccccc3oc2=O)cc1	none
CC(=O)Oc1ccc2cc(-c3nc4ccccc4n3C)c(=O)oc2c1	KLK7 zymogen act 38.7 | proKLK7 act conf 75.7 | EDANS interfere 79.5
CC(C)c1nccn1S(=O)(=O)c1cc(Cl)ccc1Cl	none
CCCc1cc(=O)oc2cc(C)cc(OCC(=O)N3CCC(C(N)=O)CC3)c12	KLK7 zymogen act 17 | proKLK7 act conf inactive | EDANS interfere 10
N#Cc1ccc(-c2cccc3nccn23)cc1	KLK7 zymogen act 78 | proKLK7 act conf 73 | EDANS interfere 68
CN1CCN(c2ccc(-c3cccc4nccn34)cn2)CC1	KLK7 zymogen act 50 | proKLK7 act conf 22 | EDANS interfere 19
